Source: paper PMC5540273 (PLoS ONE, 2017)

Legend:
Conditions in all cases: concentration: 1 μM, replicates: in singlicate; n = 1
[1] = system: T1, RSK4(Kin.Dom.1-N-terminal)
T1 construct: gene RPS6KA6

[2] = system: T2, RSK4(Kin.Dom.2-C-terminal)
T2 construct: gene RPS6KA6

[3] = system: S6K1
[4] = system: SBK1
[5] = system: SGK2
[6] = system: SGK3
[7] = system: SGK
[8] = system: SIK2
[9] = system: SIK
[10] = system: SLK
[11] = system: T3, SNARK
T3 construct: gene NUAK2

[12] = system: SNRK
[13] = system: SRC
[14] = system: SRMS
[15] = system: SRPK1
[16] = system: SRPK2
[17] = system: SRPK3
[18] = system: STK16
[19] = system: STK33
[20] = system: STK35
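Also: KINOMEscan kinase panel screen.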

O=C(Nc1n[nH]c2cc(-c3cccs3)ccc12)C1CC1 [SB-731284]
%Inh [1]: 39% | %Inh [2]: 13% | %Inh [3]: 61% | %Inh [4]: 13% | %Inh [5]: 0% | %Inh [6]: 37% | %Inh [7]: 18% | %Inh [8]: 0% | %Inh [9]: 0% | %Inh [10]: 0% | %Inh [11]: 13% | %Inh [12]: 42% | %Inh [13]: 0% | %Inh [14]: 1% | %Inh [15]: 44% | %Inh [16]: 23% | %Inh [17]: 52% | %Inh [18]: 4% | %Inh [19]: 0% | %Inh [20]: 15%

Cc1ccc(NC(=O)c2cccc(N3CCCCC3)c2)cc1-c1ccc(C(=O)NCC2CC2)cc1 [GSK1917008]
%Inh [1]: 0% | %Inh [2]: 37% | %Inh [3]: 8% | %Inh [4]: 10% | %Inh [5]: 11% | %Inh [6]: 7% | %Inh [7]: 0% | %Inh [8]: 93.3% | %Inh [9]: 8% | %Inh [10]: 10% | %Inh [11]: 0% | %Inh [12]: 0% | %Inh [13]: 0% | %Inh [14]: 0% | %Inh [15]: 32% | %Inh [16]: 0% | %Inh [17]: 23% | %Inh [18]: 7% | %Inh [19]: 0% | %Inh [20]: 89%

CS(=O)(=O)c1cccc(CNc2nc(Nc3ccc4c(c3)CCC(=O)N4)ncc2C(F)(F)F)c1
%Inh [1]: 85% | %Inh [2]: 0% | %Inh [3]: 16% | %Inh [4]: 67% | %Inh [5]: 0% | %Inh [6]: 2% | %Inh [7]: 27% | %Inh [8]: 23% | %Inh [9]: 0% | %Inh [10]: 20% | %Inh [11]: 81% | %Inh [12]: 0% | %Inh [13]: 0% | %Inh [14]: 0% | %Inh [15]: 72% | %Inh [16]: 0% | %Inh [17]: 3% | %Inh [18]: 93.2% | %Inh [19]: 0% | %Inh [20]: 0%

Nc1cccc(-c2ccc3c(N)n[nH]c3c2)c1 [GSK2193613]
%Inh [1]: 0% | %Inh [2]: 25% | %Inh [3]: 0% | %Inh [4]: 8% | %Inh [5]: 0% | %Inh [6]: 34% | %Inh [7]: 33% | %Inh [8]: 0% | %Inh [9]: 0% | %Inh [10]: 2% | %Inh [11]: 22% | %Inh [12]: 0% | %Inh [13]: 0% | %Inh [14]: 3% | %Inh [15]: 54% | %Inh [16]: 16% | %Inh [17]: 0% | %Inh [18]: 15% | %Inh [19]: 0% | %Inh [20]: 0%

Cl.N#CCc1ccc(Nc2nccc(Nc3ccc(Oc4ccccc4)cc3)n2)cc1 [GW639905]
%Inh [1]: 0% | %Inh [2]: 0% | %Inh [3]: 0% | %Inh [4]: 13% | %Inh [5]: 0% | %Inh [6]: 90.1% | %Inh [7]: 0% | %Inh [8]: 0% | %Inh [9]: 0% | %Inh [10]: 0% | %Inh [11]: 96.6% | %Inh [12]: 2% | %Inh [13]: 37% | %Inh [14]: 82% | %Inh [15]: 18% | %Inh [16]: 0% | %Inh [17]: 0% | %Inh [18]: 79% | %Inh [19]: 0% | %Inh [20]: 65%

Cc1ccc(Nc2ccnc(Nc3ccc(C)c(F)c3)n2)cc1O.Cl [GW582868]
%Inh [1]: 0% | %Inh [2]: 0% | %Inh [3]: 0% | %Inh [4]: 6% | %Inh [5]: 0% | %Inh [6]: 0% | %Inh [7]: 1% | %Inh [8]: 100% | %Inh [9]: 0% | %Inh [10]: 41% | %Inh [11]: 0% | %Inh [12]: 0% | %Inh [13]: 86% | %Inh [14]: 0% | %Inh [15]: 34% | %Inh [16]: 7% | %Inh [17]: 17% | %Inh [18]: 11% | %Inh [19]: 0% | %Inh [20]: 99.5%

CCNC(=O)/C=C/c1n[nH]c2cc(Sc3ccccc3C(=O)NC)ccc12
%Inh [1]: 17% | %Inh [2]: 24% | %Inh [3]: 18% | %Inh [4]: 0% | %Inh [5]: 0% | %Inh [6]: 46% | %Inh [7]: 0% | %Inh [8]: 55% | %Inh [9]: 44% | %Inh [10]: 23% | %Inh [11]: 42% | %Inh [12]: 5% | %Inh [13]: 7% | %Inh [14]: 7% | %Inh [15]: 63% | %Inh [16]: 0% | %Inh [17]: 37% | %Inh [18]: 10% | %Inh [19]: 0% | %Inh [20]: 48%

CN1CCN(Cc2ccc(NC(=O)Nc3ccc(N(C)c4ccnc(Nc5ccc(CS(C)(=O)=O)cc5)n4)cc3)cc2)CC1.Cl [GW827654]
%Inh [1]: 6% | %Inh [2]: 57% | %Inh [3]: 17% | %Inh [4]: 0% | %Inh [5]: 58% | %Inh [6]: 21% | %Inh [7]: 53% | %Inh [8]: 15% | %Inh [9]: 22% | %Inh [10]: 97.3% | %Inh [11]: 59% | %Inh [12]: 10% | %Inh [13]: 3% | %Inh [14]: 0% | %Inh [15]: 92.3% | %Inh [16]: 31% | %Inh [17]: 82% | %Inh [18]: 80% | %Inh [19]: 0% | %Inh [20]: 18%

COc1ccc(C2=C(Nc3cccc(O)c3)C(=O)NC2=O)cc1 [SB-390766]
%Inh [1]: 0% | %Inh [2]: 20% | %Inh [3]: 17% | %Inh [4]: 8% | %Inh [5]: 11% | %Inh [6]: 9% | %Inh [7]: 0% | %Inh [8]: 0% | %Inh [9]: 0% | %Inh [10]: 27% | %Inh [11]: 0% | %Inh [12]: 0% | %Inh [13]: 0% | %Inh [14]: 0% | %Inh [15]: 49% | %Inh [16]: 0% | %Inh [17]: 0% | %Inh [18]: 34% | %Inh [19]: 100% | %Inh [20]: 0%

COc1cccc(NC(=O)NCCNc2ccnc(Nc3ccc(F)cc3)n2)c1 [GSK1379879]
%Inh [1]: 0% | %Inh [2]: 0% | %Inh [3]: 0% | %Inh [4]: 40% | %Inh [5]: 12% | %Inh [6]: 2% | %Inh [7]: 3% | %Inh [8]: 4% | %Inh [9]: 0% | %Inh [10]: 7% | %Inh [11]: 0% | %Inh [12]: 0% | %Inh [13]: 0% | %Inh [14]: 0% | %Inh [15]: 0% | %Inh [16]: 0% | %Inh [17]: 3% | %Inh [18]: 0% | %Inh [19]: 0% | %Inh [20]: 1%

CCNc1nccc(-c2c(-c3ccc(F)cc3)ncn2C2CCN(C)CC2)n1
%Inh [1]: 13% | %Inh [2]: 64% | %Inh [3]: 0% | %Inh [4]: 0% | %Inh [5]: 5% | %Inh [6]: 0% | %Inh [7]: 14% | %Inh [8]: 8% | %Inh [9]: 0% | %Inh [10]: 13% | %Inh [11]: 0% | %Inh [12]: 0% | %Inh [13]: 9% | %Inh [14]: 0% | %Inh [15]: 16% | %Inh [16]: 0% | %Inh [17]: 0% | %Inh [18]: 31% | %Inh [19]: 2% | %Inh [20]: 0%
